Numbering of substitutions follows the chain as printed.

What all share (experiment): PBM; 200 nM protein, PBS
Holding throughout (details): dsDNA, one strand shown

Assay [1] has as its target HOXA4 (Homo sapiens, UniProt Q00056 201-287, W262R).
Assay [2] has as its target HOXA4 (Homo sapiens, UniProt Q00056 201-287).
For assay [3], the target named is HOXA4 (Homo sapiens, UniProt Q00056 201-287, W262F).
The target in assay [4] is HOXC9 (Homo sapiens, UniProt P31274 178-260, K195R).
Assay [5] has as its target ALX4 (Homo sapiens, UniProt Q9H161 200-286).
In assay [6] the target is ALX4 (Homo sapiens, UniProt Q9H161 200-286, Q225E).
In assay [7] the target is HOXC9 (Homo sapiens, UniProt P31274 178-260).
For assay [8], the target named is HOXC9 (Homo sapiens, UniProt P31274 178-260, R193K).
The target of assay [9] is HOXC9 (Homo sapiens, UniProt P31274 178-260, R222W).
For assay [10], the target named is HOXC10 (Homo sapiens, UniProt Q9NYD6 254-340).
For assay [11], the target named is HOXC10 (Homo sapiens, UniProt Q9NYD6 254-340, K271E).
Assay [12] deals with PRRX1 (Homo sapiens, UniProt P54821 80-166, F113S).
For assay [13], the target named is PRRX1 (Homo sapiens, UniProt P54821 80-166).
The target in assay [14] is ALX3 (Homo sapiens, UniProt O95076 139-225, L168Q).
Assay [15] deals with ALX3 (Homo sapiens, UniProt O95076 139-225, L168V).
For assay [16], the target named is T1, PAX4 (Homo sapiens, UniProt O43316 9-242, R200K).
T1 sequence: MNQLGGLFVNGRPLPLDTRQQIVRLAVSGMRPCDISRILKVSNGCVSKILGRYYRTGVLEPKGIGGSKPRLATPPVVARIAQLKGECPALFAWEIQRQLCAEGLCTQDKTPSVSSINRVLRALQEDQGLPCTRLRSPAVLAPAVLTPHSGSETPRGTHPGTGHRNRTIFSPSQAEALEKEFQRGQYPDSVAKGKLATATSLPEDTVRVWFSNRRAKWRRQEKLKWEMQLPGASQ

In assay [17] the target is T2, PAX4 (Homo sapiens, UniProt O43316 9-242).
T2 sequence: T1 sequence with K192R

Assay [18] deals with ALX3 (Homo sapiens, UniProt O95076 139-225, N203Q).
The target of assay [19] is T3, PAX4 (Homo sapiens, UniProt O43316 9-242, R200Q).
T3 sequence: T1 sequence with K192Q

The target of assay [20] is T4, PAX4 (Homo sapiens, UniProt O43316 9-242, F177V).
T4 sequence: T1 sequence with F169V, K192R

For assay [21], the target named is ALX3 (Homo sapiens, UniProt O95076 139-225).
In assay [22] the target is T5, PAX4 (Homo sapiens, UniProt O43316 9-242, F177Y).
T5 sequence: T1 sequence with F169Y, K192R

Assay [23] addresses T6, PAX4 (Homo sapiens, UniProt O43316 9-242, R227W).
T6 sequence: T1 sequence with K192R, R219W

Assay [24] addresses ALX3 (Homo sapiens, UniProt O95076 139-225, N203S).

Sequence of HOXC9 (Homo sapiens, UniProt P31274 178-260, R222W) (P31274 178-260 R222W): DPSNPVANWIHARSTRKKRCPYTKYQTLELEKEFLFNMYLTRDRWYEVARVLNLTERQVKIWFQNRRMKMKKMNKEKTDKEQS
Sequence of HOXA4 (Homo sapiens, UniProt Q00056 201-287) (Q00056 201-287): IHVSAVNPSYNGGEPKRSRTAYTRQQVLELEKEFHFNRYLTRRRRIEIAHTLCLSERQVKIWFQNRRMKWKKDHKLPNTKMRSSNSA
Sequence of HOXC10 (Homo sapiens, UniProt Q9NYD6 254-340) (Q9NYD6 254-340): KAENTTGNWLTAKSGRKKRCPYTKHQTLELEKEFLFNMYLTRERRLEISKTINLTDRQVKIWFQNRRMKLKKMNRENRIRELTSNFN
Sequence of HOXC9 (Homo sapiens, UniProt P31274 178-260, R193K) (P31274 178-260 R193K): as the sequence (P31274 178-260 R222W) above, with R16K, W45R counted along it
Sequence of HOXC9 (Homo sapiens, UniProt P31274 178-260) (P31274 178-260): as the sequence (P31274 178-260 R222W) above, with W45R counted along it
Sequence of HOXC10 (Homo sapiens, UniProt Q9NYD6 254-340, K271E) (Q9NYD6 254-340 K271E): as the sequence (Q9NYD6 254-340) above, with K18E counted along it
Sequence of HOXC9 (Homo sapiens, UniProt P31274 178-260, K195R) (P31274 178-260 K195R): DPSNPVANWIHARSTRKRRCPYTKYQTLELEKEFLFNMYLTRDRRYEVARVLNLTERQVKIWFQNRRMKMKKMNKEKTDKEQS
Sequence of HOXA4 (Homo sapiens, UniProt Q00056 201-287, W262R) (Q00056 201-287 W262R): as the sequence (Q00056 201-287) above, with W62R counted along it
Sequence of ALX3 (Homo sapiens, UniProt O95076 139-225, L168Q) (O95076 139-225 L168Q): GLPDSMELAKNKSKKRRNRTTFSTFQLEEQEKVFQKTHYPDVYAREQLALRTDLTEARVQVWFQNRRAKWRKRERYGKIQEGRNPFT
Sequence of ALX3 (Homo sapiens, UniProt O95076 139-225, L168V) (O95076 139-225 L168V): as the sequence (O95076 139-225 L168Q) above, with Q30V counted along it
Sequence of PRRX1 (Homo sapiens, UniProt P54821 80-166, F113S) (P54821 80-166 F113S): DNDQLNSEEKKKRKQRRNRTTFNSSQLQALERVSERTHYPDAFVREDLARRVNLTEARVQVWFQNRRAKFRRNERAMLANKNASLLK
Sequence of ALX4 (Homo sapiens, UniProt Q9H161 200-286, Q225E) (Q9H161 200-286 Q225E): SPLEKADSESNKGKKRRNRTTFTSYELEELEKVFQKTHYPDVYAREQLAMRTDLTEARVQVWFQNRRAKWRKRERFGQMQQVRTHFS
Sequence of ALX3 (Homo sapiens, UniProt O95076 139-225, N203S) (O95076 139-225 N203S): as the sequence (O95076 139-225 L168Q) above, with Q30L, N65S counted along it
Sequence of HOXA4 (Homo sapiens, UniProt Q00056 201-287, W262F) (Q00056 201-287 W262F): as the sequence (Q00056 201-287) above, with W62F counted along it
Sequence of ALX3 (Homo sapiens, UniProt O95076 139-225, N203Q) (O95076 139-225 N203Q): as the sequence (O95076 139-225 L168Q) above, with Q30L, N65Q counted along it
Sequence of ALX4 (Homo sapiens, UniProt Q9H161 200-286) (Q9H161 200-286): as the sequence (Q9H161 200-286 Q225E) above, with E26Q counted along it
Sequence of PRRX1 (Homo sapiens, UniProt P54821 80-166) (P54821 80-166): as the sequence (P54821 80-166 F113S) above, with S34F counted along it
Sequence of ALX3 (Homo sapiens, UniProt O95076 139-225) (O95076 139-225): as the sequence (O95076 139-225 L168Q) above, with Q30L counted along it

On to ATGACAGC, for which the binding signal was 10.2 upbm affinity estimate (log intensity, higher = more binding, comparable within an allelic series) with HOXA4 [1]; 11.3 upbm affinity estimate (log intensity, higher = more binding, comparable within an allelic series) with HOXA4 [2]; 10.5 upbm affinity estimate (log intensity, higher = more binding, comparable within an allelic series) in the assay with HOXA4 [3].

On to GATTTATA, for which the binding signal with HOXA4 [1] is 10.4 upbm affinity estimate (log intensity, higher = more binding, comparable within an allelic series); in the assay with HOXA4 [2] it was 11.4 upbm affinity estimate (log intensity, higher = more binding, comparable within an allelic series).

For GCCCGAGC, the binding signal with HOXC9 [4] was 9.54 upbm affinity estimate (log intensity, higher = more binding, comparable within an allelic series); with ALX4 [5] it was 8.18 upbm affinity estimate (log intensity, higher = more binding, comparable within an allelic series); in the assay with ALX4 [6] it was 8.13 upbm affinity estimate (log intensity, higher = more binding, comparable within an allelic series); in the assay with HOXC9 [7], 9.62 upbm affinity estimate (log intensity, higher = more binding, comparable within an allelic series); with HOXC9 [8] it was 9.44 upbm affinity estimate (log intensity, higher = more binding, comparable within an allelic series); with HOXC9 [9], 9.78 upbm affinity estimate (log intensity, higher = more binding, comparable within an allelic series).

Consider CAATTTAG, for which the binding signal was 10.5 upbm affinity estimate (log intensity, higher = more binding, comparable within an allelic series) with HOXA4 [1] and 12.1 upbm affinity estimate (log intensity, higher = more binding, comparable within an allelic series) with HOXA4 [2].

In the case of CCCTCCAG, the binding signal is 9.59 upbm affinity estimate (log intensity, higher = more binding, comparable within an allelic series) in the assay with HOXC9 [4]; 10.1 upbm affinity estimate (log intensity, higher = more binding, comparable within an allelic series) with HOXC10 [10]; 9.64 upbm affinity estimate (log intensity, higher = more binding, comparable within an allelic series) with HOXC9 [7]; 9.54 upbm affinity estimate (log intensity, higher = more binding, comparable within an allelic series) with HOXC9 [8]; 10.1 upbm affinity estimate (log intensity, higher = more binding, comparable within an allelic series) with HOXC10 [11]; 9.74 upbm affinity estimate (log intensity, higher = more binding, comparable within an allelic series) with HOXC9 [9].

Regarding CCCCTCAC, the binding signal is 9.6 upbm affinity estimate (log intensity, higher = more binding, comparable within an allelic series) with HOXC9 [4]; 9.49 upbm affinity estimate (log intensity, higher = more binding, comparable within an allelic series) with PRRX1 [12]; 9.72 upbm affinity estimate (log intensity, higher = more binding, comparable within an allelic series) in the assay with HOXC9 [7]; 9.5 upbm affinity estimate (log intensity, higher = more binding, comparable within an allelic series) with HOXC9 [8]; 9.75 upbm affinity estimate (log intensity, higher = more binding, comparable within an allelic series) with HOXC9 [9]; 9.53 upbm affinity estimate (log intensity, higher = more binding, comparable within an allelic series) with PRRX1 [13].

Turning to AATTAAAA, the binding signal with HOXC9 [4] is 12.5 upbm affinity estimate (log intensity, higher = more binding, comparable within an allelic series); in the assay with PRRX1 [12], 11.2 upbm affinity estimate (log intensity, higher = more binding, comparable within an allelic series); with ALX4 [6] it was 12.8 upbm affinity estimate (log intensity, higher = more binding, comparable within an allelic series); with HOXC10 [11], 11.8 upbm affinity estimate (log intensity, higher = more binding, comparable within an allelic series); in the assay with ALX3 [14], 10.3 upbm affinity estimate (log intensity, higher = more binding, comparable within an allelic series); with ALX3 [15] it was 9.86 upbm affinity estimate (log intensity, higher = more binding, comparable within an allelic series).

As for GGTAATAA, the binding signal with HOXC9 [4] is 12.4 upbm affinity estimate (log intensity, higher = more binding, comparable within an allelic series); in the assay with HOXC10 [10], 12.2 upbm affinity estimate (log intensity, higher = more binding, comparable within an allelic series); with HOXC9 [7], 12.6 upbm affinity estimate (log intensity, higher = more binding, comparable within an allelic series); in the assay with HOXC9 [8], 12.5 upbm affinity estimate (log intensity, higher = more binding, comparable within an allelic series); in the assay with HOXC10 [11], 11.9 upbm affinity estimate (log intensity, higher = more binding, comparable within an allelic series); in the assay with HOXC9 [9] it was 10.9 upbm affinity estimate (log intensity, higher = more binding, comparable within an allelic series).

Take CAGCCTTC: the binding signal was 9.4 upbm affinity estimate (log intensity, higher = more binding, comparable within an allelic series) with HOXC9 [4]; 9.83 upbm affinity estimate (log intensity, higher = more binding, comparable within an allelic series) with HOXC10 [10]; 9.16 upbm affinity estimate (log intensity, higher = more binding, comparable within an allelic series) with PAX4 [16]; 9.3 upbm affinity estimate (log intensity, higher = more binding, comparable within an allelic series) with PAX4 [17]; 9.46 upbm affinity estimate (log intensity, higher = more binding, comparable within an allelic series) with HOXC9 [7]; 7.71 upbm affinity estimate (log intensity, higher = more binding, comparable within an allelic series) with ALX3 [18]. Further, the binding signal is 9.32 upbm affinity estimate (log intensity, higher = more binding, comparable within an allelic series) with PAX4 [19]; 9.41 upbm affinity estimate (log intensity, higher = more binding, comparable within an allelic series) in the assay with HOXC9 [8]; 9.05 upbm affinity estimate (log intensity, higher = more binding, comparable within an allelic series) with PAX4 [20]; 9.85 upbm affinity estimate (log intensity, higher = more binding, comparable within an allelic series) in the assay with HOXC10 [11]; 7.49 upbm affinity estimate (log intensity, higher = more binding, comparable within an allelic series) in the assay with ALX3 [21]; 9.15 upbm affinity estimate (log intensity, higher = more binding, comparable within an allelic series) with PAX4 [22]. Besides, the binding signal with ALX3 [14] is 7.82 upbm affinity estimate (log intensity, higher = more binding, comparable within an allelic series); in the assay with HOXC9 [9], 9.69 upbm affinity estimate (log intensity, higher = more binding, comparable within an allelic series); with ALX3 [15], 7.71 upbm affinity estimate (log intensity, higher = more binding, comparable within an allelic series); with PAX4 [23], 9.26 upbm affinity estimate (log intensity, higher = more binding, comparable within an allelic series); with ALX3 [24] it was 7.68 upbm affinity estimate (log intensity, higher = more binding, comparable within an allelic series).

ACCGCCCG: the binding signal with HOXC9 [4] is 9.62 upbm affinity estimate (log intensity, higher = more binding, comparable within an allelic series); in the assay with PAX4 [16], 9.22 upbm affinity estimate (log intensity, higher = more binding, comparable within an allelic series); in the assay with PAX4 [17], 9.09 upbm affinity estimate (log intensity, higher = more binding, comparable within an allelic series); with HOXC9 [7] it was 9.79 upbm affinity estimate (log intensity, higher = more binding, comparable within an allelic series); with PAX4 [19] it was 9.24 upbm affinity estimate (log intensity, higher = more binding, comparable within an allelic series); in the assay with HOXC9 [8], 9.6 upbm affinity estimate (log intensity, higher = more binding, comparable within an allelic series). In addition, the binding signal with PAX4 [20] is 9.1 upbm affinity estimate (log intensity, higher = more binding, comparable within an allelic series); with PAX4 [22] it was 9.01 upbm affinity estimate (log intensity, higher = more binding, comparable within an allelic series); with HOXC9 [9], 9.71 upbm affinity estimate (log intensity, higher = more binding, comparable within an allelic series); in the assay with PAX4 [23], 9.19 upbm affinity estimate (log intensity, higher = more binding, comparable within an allelic series).

These data come from PMC11006913.
